In PubChem BioAssay AID1053144 (Broad Institute, 2014):
The campaign covered roughly 3,400 compounds. About 160 (4.7%) were called active.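 The calls were made as follows: active = fitted curve reaches 30% activation at a concentration no higher than the top valid tested dose, luminescence rising; inconclusive = no clear call, values can overlap the other calls; inactive = signal moving opposite to the expected increase, plus the rest.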 Not all results are given here. Measured potencies and affinities stand elsewhere.

Assay: Wnt/beta-catenin signaling activators, dose response, cell-based, iPS-derived NPC, luciferase, Wnt3a, cherry-pick (AID 1053144);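 also: Wnt3a stimulus is conditioned medium from Wnt3a-transfected mouse L cells at 5% in well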
Conditions: NPC TCF/LEF luciferase reporter, Wnt3a EC25, 24 h; series mostly up to 26 µM

activation, inactive:
CC1CCCCN1C(=O)c1cc(-c2ccc3c(c2)OCO3)on1 (stereo not drawn), Oc1oc(-c2ccc(Br)cc2)nc1/C=N/c1ccccn1, Cc1cccc(N2CC(C(=O)NC3CCCCCC3)CC2=O)c1C (stereo not drawn), COc1ccc2sc(NC(C)=O)nc2c1, CCC(=O)Nc1nc2cc(OC)ccc2s1, CCCC(=O)Nc1nc2ccc(OCC)cc2s1, COCC(=O)Nc1nc2ccc(C)cc2s1, Cc1ccc(-c2cn3c(=O)cc(C)[nH]c3n2)cc1, CCN(CC)S(=O)(=O)c1ccc(NS(=O)(=O)c2cccc(C)c2)cc1, Cc1ccc(/C=N/Nc2ncnc3nc[nH]c23)cc1, Cc1cccc(N2CCN(C(=O)CCCOc3ccccc3)CC2)c1C, CCN1C(=O)CCN(C2CCCC2)c2nc(Nc3ccc(C(=O)NC4CCN(C)CC4)cc3OC)ncc21, CC(=O)Nc1ccc(C(=O)COC(=O)C2CC2C)c(F)c1 (stereo not drawn), Fc1ccc(-c2ccc3c(n2)CCCN3Cc2ccccn2)cc1, O=C(NC(=O)c1ccccc1)Nc1ccccc1O, O=C(Nc1ccccc1N1CCN(c2ccccc2)CC1)c1ccccc1, Oc1[nH]c2ccccc2c1C=Nc1ccc2c(c1)OCO2, COc1ccccc1C(=O)N(C)c1nnc(-c2ccccc2)s1, CCOc1cccc(C(=O)Nc2ccc3c(c2)OCCO3)c1, c1ccc2oc(-c3ccn[nH]3)cc2c1, CCNc1nc(-c2cc3ccccc3o2)cs1, Oc1ccc(Cl)cc1CNc1nccs1, CN(C)c1ccc(/C=N/NC(=O)c2ccn(C)n2)cc1, O=C(NCCc1cccs1)C1CC(c2ccccc2[N+](=O)[O-])=NO1 (stereo not drawn), Clc1ccccc1CSc1nc2ccncc2[nH]1, CC(=O)Nc1ccc2nc(-c3ccccn3)[nH]c2c1, c1ccc(-c2ccc(-c3ccccn3)s2)nc1, NC(=O)c1ccccc1OCc1nc2ccccc2s1, Cc1ccc(NC(=O)c2cc3c(s2)CCCC3)cc1, COc1ccc2cc(-c3ccccc3)ncc2c1, COc1ccc(-c2cc(-c3ccc(OC)cc3)[nH]n2)cc1, O=C(Nc1ccc(Br)cc1)c1cc2ccccn2n1, Cc1ccc(C)c(NC(=O)c2cc3ccccn3n2)c1, Clc1ccc(-n2nnc(-c3cccnc3)n2)cc1Cl, O=C(Nc1ccc(F)cc1F)c1csc(-c2cccs2)n1, Cc1nc([N+](=O)[O-])cn1CC(O)c1ccc(Cl)cc1 (stereo not drawn), COc1ccc(C(=O)c2oc3ccc(OC)cc3c2N)cc1, Nc1c(C(=O)c2ccccc2)oc2ccc(Br)cc12, COc1ccc(C(=O)Nc2ccc3c(c2)nc2n3CCSC2)cc1, Cc1ccc2cc(C#N)c(SCC(=O)N3CCCC3)nc2c1, NC(=O)C(=O)N/N=C1\CCc2ccccc21, O=C(CC(=O)c1ccccc1)Nc1ccccc1, CC(=O)Nc1cccc(NC(=O)CCCC(=O)O)c1, CC(C)c1ccc(Nc2nnc(SCC(=O)NCC3CCCO3)s2)cc1 (stereo not drawn), CCCc1cc(C(=O)Nc2cccnc2)no1, CCCc1cc(C(=O)Nc2cccc(Cl)c2)no1, O=C(Nc1ccc(N2CCCCC2)cc1)c1cncc(Br)c1, Nc1c(-c2cccc(Cl)c2)cnc2c(-c3ccccc3)cnn12, Cc1occc1C(=O)N/N=C/c1ccc2c(c1)OCO2, O=C(NN=Cc1ccc2c(c1)OCO2)c1ccccc1, CCOC(=O)c1ccc(-c2ccc(C=O)o2)cc1, CCOC(=O)c1ccc(NC(=O)N(CC)CC)cc1, O=C(Nc1ccc2c(c1)OCCO2)c1cncc(Br)c1, C=CCn1c(C)cc(C(=O)CSc2nc3ccccc3o2)c1C, COc1cc(C2C3=C(CC(C)(C)CC3=O)Nc3c2c(=O)[nH]c(=O)n3Cc2ccccc2)ccc1O (stereo not drawn), CC(=O)Oc1ccc2occ(C(=O)c3cccs3)c2c1, O=C(c1ccc(Br)cc1)c1coc2ccc(O)cc12, COc1ccc(C(=O)NN/C(=N/S(=O)(=O)c2ccc(C)cc2)c2ccccc2)cc1, Cc1[nH]c2ccc(F)cc2c1CCN1C(=O)OC(C)(C)C1(C)O (stereo not drawn), COc1cc(/C=C/C(=O)N2CCC=CC2=O)cc(OC)c1OC, COc1ccc(C(=O)O/N=C(\N)c2ccccc2)cc1OC, Oc1ccc(-c2cn3ccccc3n2)cc1, CC(=O)Nc1ccccc1OCC(=O)c1ccc2c(c1)OCO2, Clc1ccccc1/C=C/c1nc(-c2cccnc2)no1, C(=C\c1nc(-c2ccncc2)no1)/c1ccccc1, Cc1ccc(NC(=O)C(=O)c2c[nH]c3ccccc23)cc1, COc1ccc2[nH]cc(/C=C/C(=O)c3ccccc3)c2c1, Cc1cccc2cc(/C=N/Nc3ccc(C(=O)O)cc3)c(Cl)nc12, Brc1ccccc1-n1nnc(-c2cnc3ccccc3c2)n1, COc1ccc(-c2ccc(SCC(=O)Nc3nnc(C)s3)nn2)cc1, COc1ccc(C(=O)Nc2cc(C)on2)cc1, O=C(COc1ccc2c(c1)CCC2)N1CCc2ccccc21, O=C(COc1ccc([N+](=O)[O-])cc1Cl)N1CCc2ccccc21, O=C(Nc1ccccc1O)c1csc2c1CCCC2, O=C(Nc1ccccn1)C(=O)Nc1ccccn1, Cc1cc(SCC(=O)c2ccc(Cl)cc2)nc(=O)[nH]1, O=C(Nc1nc(-c2ccccn2)cs1)C12CC3CC(CC(O)(C3)C1)C2, CCC(C)NC(=O)c1cc(-c2ccc3c(c2)OCO3)on1 (stereo not drawn), O=c1c(N=Nc2ccccc2)c[nH]n1-c1ccccc1, c1ccc(N=NC2=NN(c3ccccc3)CS2)cc1, CCc1ccc(C(=O)CCC(=O)Nc2ccc(OC)c(S(=O)(=O)N3CCCCC3)c2)cc1, CCOc1ccccc1-n1nnnc1SCC(=O)O, Cc1c(CC(=O)N[C@H](C(=O)O)C(C)C)c(=O)oc2cc3c(cc12)CCC(C)(C)O3, O=C(Nc1ccc2nc(-c3ccco3)[nH]c2c1)c1ccco1, Cn1cccc1-c1nc2ccc(NC(=O)c3ccco3)cc2[nH]1, O=C(Nc1ccc2c(c1)Cc1ccccc1-2)c1ccccc1F, Cc1ccc(C)c(N2CCN(C(=O)CCc3nc(-c4ccccc4C(F)(F)F)no3)CC2)c1, CCOC(=O)C1CCCN(C(=O)CCc2nnc(-c3ccc(C(C)=O)s3)o2)C1 (stereo not drawn), Cc1ccc(OCc2cc(C(=O)N3CCN(c4ccccc4)CC3)no2)cc1C, CC(=O)Nc1cccc(NC(=O)c2cc3ccccc3o2)c1, CC(C)(C)C(=O)Nc1ccc(C(=O)Nc2cccnc2)cc1, COc1cc(/C=C/c2ccc3cccc(O)c3n2)cc(Cl)c1OC, COc1cccc(/C=C/c2ccc3cccc(O)c3n2)c1OC, COc1cc(/C=C/C(=O)OCC(=O)NCCc2ccccc2)cc(OC)c1OC, Oc1ccc(Cl)cc1C=NN1CCCCCC1, COc1ccc(-c2nc3ccccc3s2)cc1NC(C)=O, CCN1CCN(C(=O)c2ccc(-c3nc4ccccc4s3)s2)CC1, CN(CCO)c1c2c(nc3cc(-c4cccc(F)c4)nn13)CCCC2, O=[N+]([O-])c1cccc(C2=NC(c3ccccc3)CO2)c1 (stereo not drawn), O=C(c1ccccc1)c1nnc(-c2ccccc2F)o1, O=C(c1cc(-c2cccc(O)c2)on1)N1CCOCC1, O=C(c1cc(-c2cccc(O)c2)on1)N1CCCCC1, Cc1cc(=O)oc2cc(OCC(=O)Nc3nccs3)ccc12, Cn1cccc1/C=C1\SC(=O)N(c2ccccc2)C1=O, CCn1cc(S(=O)(=O)CC(=O)Nc2ccc3c(c2)OCO3)c2ccccc21, CC(=O)Oc1ccc(-c2csc(Nc3ccccn3)n2)cc1, CC(=O)c1sc(NC(=O)c2ccc3c(c2)OCO3)nc1C, CC(C)NC(=O)N1CCCN(c2nc3ccc(Cl)cc3s2)CC1, CC(C)NC(=O)c1ccc2c3n(nc2c1)-c1ccc(Cl)cc1CO3, O=C(NCCO)c1ccc2c3n(nc2c1)-c1ccccc1CO3, C=CCNC(=O)c1ccc2c3n(nc2c1)-c1ccc(C)cc1CO3, Cc1ccc2c(c1)COc1c3ccc(C(=O)NC(C)C)cc3nn1-2, Cc1ccc2c(c1)COc1c3ccc(C(=O)NCCO)cc3nn1-2, C[C@@H](CO)NC(=O)c1ccc2c3n(nc2c1)-c1ccc(Cl)cc1CO3, O=C(c1ccco1)N1CCN(c2ccc(N3CCCCC3)nn2)CC1, c1cn2c(Nc3ccc4c(c3)OCCO4)c(-c3ccc(N4CCOCC4)cc3)nc2cn1, Cc1nn(C(=O)c2cccs2)c(N)c1-c1ccccc1, O=C(/C=C/c1ccc([N+](=O)[O-])cc1)Nc1cccnc1, COc1ccc(OC)c(NC(=O)CSc2nnc(C3CCCCC3)n2-c2ccccc2)c1, O=C(COc1ccc2ccccc2c1)N1CCCC1, O=C(OCC(=O)N1CCOCC1)c1ccc2ccccc2c1O, O=C(Nc1ccc(-c2cn3ccsc3n2)cc1)C1CC1, O=C(Nc1ccc(C(=O)c2ccccc2)cc1)c1ccccc1
